{"source": "the supplement of paper PMC3334620", "note": "In all, about 33,000 sequences were measured (“E-score (-0.5 to 0.5)”: median about -0.043, highest 2% from about 0.37 on). The list comes from a sample in which the highest values are over-represented; it also holds similar and randomly drawn sequences."}
{"biological_target": "T1, Upc2 (UniProt Q12151)", "T1 sequence": "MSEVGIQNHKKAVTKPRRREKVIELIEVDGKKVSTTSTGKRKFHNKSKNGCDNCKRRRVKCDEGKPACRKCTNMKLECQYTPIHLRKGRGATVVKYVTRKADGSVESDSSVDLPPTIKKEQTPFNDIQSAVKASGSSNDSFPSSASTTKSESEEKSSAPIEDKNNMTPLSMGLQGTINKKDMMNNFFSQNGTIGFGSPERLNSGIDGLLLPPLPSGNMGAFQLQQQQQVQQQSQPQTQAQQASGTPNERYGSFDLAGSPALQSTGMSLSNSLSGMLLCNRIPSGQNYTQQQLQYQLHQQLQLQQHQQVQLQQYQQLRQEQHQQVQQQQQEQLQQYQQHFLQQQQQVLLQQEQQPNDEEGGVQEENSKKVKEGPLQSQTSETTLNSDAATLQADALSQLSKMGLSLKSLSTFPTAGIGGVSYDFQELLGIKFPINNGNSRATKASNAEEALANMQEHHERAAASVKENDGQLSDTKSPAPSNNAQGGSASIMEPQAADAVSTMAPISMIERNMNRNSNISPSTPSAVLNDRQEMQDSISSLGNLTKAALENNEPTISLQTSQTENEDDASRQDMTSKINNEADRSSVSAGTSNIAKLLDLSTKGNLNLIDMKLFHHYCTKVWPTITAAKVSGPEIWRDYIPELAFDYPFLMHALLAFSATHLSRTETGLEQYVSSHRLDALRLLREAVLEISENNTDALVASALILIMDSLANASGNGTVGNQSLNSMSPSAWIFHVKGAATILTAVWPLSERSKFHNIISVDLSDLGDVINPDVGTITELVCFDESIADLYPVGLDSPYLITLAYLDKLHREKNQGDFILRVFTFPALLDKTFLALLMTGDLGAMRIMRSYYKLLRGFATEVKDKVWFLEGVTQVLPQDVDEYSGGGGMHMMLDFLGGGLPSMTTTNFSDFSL", "assay": "PBM E-score (8-mer binding enrichment) (E-score (-0.5 to 0.5)); higher = stronger / more preferred TF binding", "conditions": "protein concentration: 200 nM; construct: GST-full length", "description": "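Universal 'all 10-mer' protein binding microarrays (Agilent AMADID 015681) probed with GST-tagged S. cerevisiae TFs (full-length or DBD) made by in vitro transcription/translation (PURExpress), about 100-200 nM. Bound TF was detected with fluorescent anti-GST. Each ungapped 8-mer (which stands for itself and its reverse complement) is scored by the PBM enrichment score (E-score), a modified Wilcoxon-Mann-Whitney statistic from -0.5 to +0.5, computed with the Universal PBM Analysis Suite. Scale: above 0.35 generally sequence-specific binding.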"}
{"sequence": "CTAAGCTC", "PBM E-score": -0.201}
{"sequence": "TAATCGAA", "PBM E-score": 0.226}
{"sequence": "CCCCTTTA", "PBM E-score": -0.129}
{"sequence": "CATCGTAG", "PBM E-score": 0.295}
{"sequence": "TCAGCCAA", "PBM E-score": -0.177}
{"sequence": "AGCGTTTC", "PBM E-score": 0.0667}
{"sequence": "AAAAGCGA", "PBM E-score": 0.175}
{"sequence": "AGCTCCAT", "PBM E-score": -0.216}
{"sequence": "TGCAAGAA", "PBM E-score": -0.0985}
{"sequence": "AAACGAAG", "PBM E-score": 0.464}
{"sequence": "CCACAGAC", "PBM E-score": -0.169}
{"sequence": "AGAATAGA", "PBM E-score": -0.17}
{"sequence": "GAAGAAAC", "PBM E-score": 0.0334}
{"sequence": "GCCGTAAC", "PBM E-score": 0.225}
{"sequence": "GCTAGCTA", "PBM E-score": 0.0155}
{"sequence": "GATTGTGA", "PBM E-score": -0.112}
{"sequence": "TTATACAA", "PBM E-score": 0.0521}
{"sequence": "GTCCCGTA", "PBM E-score": 0.25}
{"sequence": "GCTATGCC", "PBM E-score": -0.282}
{"sequence": "AACGTATA", "PBM E-score": 0.443}
{"sequence": "AATGGAGA", "PBM E-score": -0.179}
{"sequence": "AAACTTTA", "PBM E-score": -0.0184}
{"sequence": "AGTATACC", "PBM E-score": 0.124}
{"sequence": "CCCTATAA", "PBM E-score": -0.00945}
{"sequence": "GGTACGCA", "PBM E-score": 0.252}
{"sequence": "CCGAACCA", "PBM E-score": -0.127}
{"sequence": "TATCGTCA", "PBM E-score": 0.0773}
{"sequence": "GTGTGGCA", "PBM E-score": -0.371}
{"sequence": "CTTCGTCC", "PBM E-score": -0.316}
{"sequence": "CTTGTACA", "PBM E-score": -0.0692}
{"sequence": "AATACGAA", "PBM E-score": 0.424}
{"sequence": "ATCGTATG", "PBM E-score": 0.455}
{"sequence": "ACGTACGG", "PBM E-score": 0.354}
{"sequence": "CGCCTATC", "PBM E-score": -0.0576}
{"sequence": "GGCGTTCA", "PBM E-score": 0.0581}
{"sequence": "CGTCGTAC", "PBM E-score": 0.474}
{"sequence": "CACGATAG", "PBM E-score": -0.187}
{"sequence": "AGAAGCGG", "PBM E-score": -0.222}
{"sequence": "ACTCGTAC", "PBM E-score": 0.472}
{"sequence": "GCAGTTAA", "PBM E-score": 0.0277}
{"sequence": "ATACGGAT", "PBM E-score": 0.357}
{"sequence": "ACCGTCGT", "PBM E-score": 0.394}
{"sequence": "CGGGTACG", "PBM E-score": 0.43}
{"sequence": "GTGCTATA", "PBM E-score": 0.128}
{"sequence": "ACCTTGGG", "PBM E-score": -0.219}
{"sequence": "CCGAACGG", "PBM E-score": 0.199}
{"sequence": "CATCACGG", "PBM E-score": 0.0314}
{"sequence": "ACACGGTG", "PBM E-score": -0.0718}
{"sequence": "ACTCGTCA", "PBM E-score": -0.0246}
{"sequence": "TGTAGGAA", "PBM E-score": -0.0273}
{"sequence": "AGTACGGC", "PBM E-score": 0.299}
{"sequence": "GTCTCGAA", "PBM E-score": -0.0265}
{"sequence": "TCGCTTAA", "PBM E-score": 0.403}
{"sequence": "CGCTAGAC", "PBM E-score": -0.0752}
{"sequence": "CATGCTAA", "PBM E-score": -0.2}
{"sequence": "ATACGCAA", "PBM E-score": 0.37}
{"sequence": "CACCCTTC", "PBM E-score": -0.0111}
{"sequence": "ATTTCGTA", "PBM E-score": 0.431}
{"sequence": "CACGAGGG", "PBM E-score": 0.114}
{"sequence": "ATGTAAAC", "PBM E-score": 0.27}
{"sequence": "AAGAGGTC", "PBM E-score": -0.186}
{"sequence": "CACGAGGC", "PBM E-score": 0.116}
{"sequence": "ATAGAACG", "PBM E-score": 0.253}
{"sequence": "ACCCGTAC", "PBM E-score": 0.354}
{"sequence": "CTACAATC", "PBM E-score": 0.0566}
{"sequence": "AACGACTA", "PBM E-score": 0.379}
{"sequence": "AACAAACG", "PBM E-score": 0.353}
{"sequence": "ATCTATAC", "PBM E-score": 0.287}
{"sequence": "GCATACGA", "PBM E-score": 0.47}
{"sequence": "CCTTAGGC", "PBM E-score": -0.0987}
{"sequence": "CAGCTAGG", "PBM E-score": -0.352}
{"sequence": "CCAAAACG", "PBM E-score": 0.114}
{"sequence": "ATGTACCG", "PBM E-score": -0.03}
{"sequence": "ACGTTCCA", "PBM E-score": 0.116}
{"sequence": "ACCTATAC", "PBM E-score": 0.382}
{"sequence": "CATCTTGG", "PBM E-score": -0.305}
{"sequence": "TTACGAAA", "PBM E-score": 0.41}
{"sequence": "AAGTCGTA", "PBM E-score": 0.416}
{"sequence": "AGTAAAAA", "PBM E-score": -0.0254}
{"sequence": "GACGACTA", "PBM E-score": -0.171}
{"sequence": "ACGCATAA", "PBM E-score": 0.172}
{"sequence": "AGTTGTTC", "PBM E-score": 0.127}
{"sequence": "CCGAGTGC", "PBM E-score": -0.0549}
{"sequence": "ACCAGAAC", "PBM E-score": 0.0633}
{"sequence": "AATCGAGT", "PBM E-score": 0.0695}
{"sequence": "CCTATGCC", "PBM E-score": -0.13}
{"sequence": "ATTAACGA", "PBM E-score": 0.424}
{"sequence": "GGTTAAAC", "PBM E-score": 0.232}
{"sequence": "AATCGTAC", "PBM E-score": 0.43}
{"sequence": "ACCGTACA", "PBM E-score": 0.39}
{"sequence": "ATTCGTAG", "PBM E-score": 0.285}
{"sequence": "CCCTATCA", "PBM E-score": -0.325}
{"sequence": "ATACGACG", "PBM E-score": 0.483}
{"sequence": "CCTAGTGA", "PBM E-score": -0.174}
{"sequence": "GATTCGCA", "PBM E-score": 0.131}
{"sequence": "ACTTTACG", "PBM E-score": 0.409}
{"sequence": "GTCGAGTA", "PBM E-score": 0.0357}
{"sequence": "AACGACTC", "PBM E-score": 0.401}
{"sequence": "CCGGTACC", "PBM E-score": -0.196}
{"sequence": "ACTTACGG", "PBM E-score": 0.194}
{"sequence": "CACTGTGC", "PBM E-score": -0.118}
{"sequence": "CCGAGGCA", "PBM E-score": -0.0905}
